This is part of a sample that, as a whole, favours compounds with a hit. Of some 79,000 tested, about 15% had one in any assay. A number with no mark means an inactive call. Active and inactive are the calls of the source. Cut-off read from the data, not from the text of the source: active = growth inhibition above about 70%; inactive = the rest.

The nature of experiment [1]: NCI Yeast Anticancer Drug Screen. Data for the rad50 strain (AID 155).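 Note: 0% = growth of vehicle-only cultures of the same strain.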 Particulars: S. cerevisiae rad50 strain growth inhibition, stronger effect = higher value. The method, boiled down: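 Compounds were tested on a yeast strain with an engineered DNA damage repair alteration; the reported value is growth inhibition normalised to vehicle treatment.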
Experiment [2] can be described thus: NCI Yeast Anticancer Drug Screen. Data for the mec2-1 strain (AID 157). Particulars: S. cerevisiae mec2-1 strain, stronger effect = higher value. The method in brief:
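Using mec2-1 yeast: add compound, measure growth, express inhibition versus vehicle-treated cultures.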

Experiment [3] in a line: NCI Yeast Anticancer Drug Screen. Data for the sgs1 mgt1 strain (AID 161).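 Note: 0% = growth of cultures given vehicle only.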 To be noted: S. cerevisiae sgs1 mgt1 strain, stronger effect = higher value. The method in brief:
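Yeast cells carrying a defined DNA-repair defect were exposed to test compounds. Growth inhibition was measured relative to vehicle-treated controls.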

Experiment [4] in a line: NCI Yeast Anticancer Drug Screen. Data for the cln2 rad14 strain (AID 165).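 Note: 0% = growth equal to vehicle treated cultures.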 Particulars: S. cerevisiae cln2 rad14 strain, stronger effect = higher value. The method in brief:
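Yeast strain cln2 rad14, bearing defects in cell cycle control and DNA repair, serves as the test system; values reflect growth inhibition compared with vehicle.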

Experiment [5] in a line: NCI Yeast Anticancer Drug Screen. Data for the bub3 strain (AID 167). To be noted: S. cerevisiae bub3 mutant strain, stronger effect = higher value. The method in brief: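 Growth of a checkpoint-deficient yeast mutant is measured after compound exposure. Values represent inhibition relative to vehicle.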
Experiment [6] in a line: NCI Yeast Anticancer Drug Screen. Data for the mlh1 rad18 strain (AID 175). Particulars: S. cerevisiae mlh1 rad18 strain growth inhibition, stronger effect = higher value. The method, boiled down: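 Steps: expose repair-defective yeast to compound; measure growth; express inhibition against vehicle-treated controls.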
Setting [7] is: at 5.0 µM (retest, dose inferred, filed as 0.5).
The mark [8] stands for this setting: at 50.0 µM (retest, dose inferred, filed as 5.0).

For `O=C1CSC(c2ccccc2O)N1c1ccc(-n2c(-c3ccccc3)nc3ccccc3c2=O)cc1` (stereo unspecified), the growth inhibition in experiment [1] (setting [7]) is 2%; in experiment [1] (setting [8]), 78% (active); in experiment [1] (at 50.0 µM), 67.3%; in experiment [2] (setting [7]), -1%; in experiment [2] (setting [8]) it was 39%; in experiment [2] (at 50.0 µM) it was 64.4%. Besides, the growth inhibition in experiment [3] (setting [7]) was 5%; in experiment [3] (setting [8]), 50%; in experiment [3] (at 50.0 µM), 72.5% (active); in experiment [4] (setting [7]), 29%; in experiment [4] (setting [8]) it was 79% (active); in experiment [4] (at 50.0 µM), 78.5% (active). The growth inhibition in experiment [5] (setting [7]) is -13%; in experiment [5] (setting [8]) it was 56%; in experiment [5] (at 50.0 µM) it was 74.8% (active); in experiment [6] (setting [7]), 0%; in experiment [6] (setting [8]), 81% (active); in experiment [6] (at 50.0 µM), 75.5% (active).

On to `O=C(O)/C=C1\c2ccccc2CCC1c1ccc2ccccc2c1` (stereo unspecified), for which the growth inhibition in experiment [1] (setting [7]) is 64%; in experiment [1] (setting [8]), 93% (active); in experiment [1] (at 50.0 µM) it was 99.7% (active); in experiment [2] (setting [7]), 27%; in experiment [2] (setting [8]), 85% (active); in experiment [2] (at 50.0 µM), 99.7% (active). The growth inhibition was 43% in experiment [3] (setting [7]); 91% (active) in experiment [3] (setting [8]); 99.8% (active) in experiment [3] (at 50.0 µM); 41% in experiment [4] (setting [7]); 82% (active) in experiment [4] (setting [8]); 99.3% (active) in experiment [4] (at 50.0 µM). In addition, the growth inhibition in experiment [5] (setting [7]) is 47%; in experiment [5] (setting [8]) it was 85% (active); in experiment [5] (at 50.0 µM) it was 99.8% (active); in experiment [6] (setting [7]), 54%; in experiment [6] (setting [8]), 93% (active); in experiment [6] (at 50.0 µM) it was 99.5% (active).

For `Cn1ncc2c(NCc3ccc(Cl)cc3)nc(Cl)nc21`, the growth inhibition was 7% in experiment [1] (setting [7]); 97% (active) in experiment [1] (setting [8]); 98.2% (active) in experiment [1] (at 50.0 µM); -1% in experiment [2] (setting [7]); 98% (active) in experiment [2] (setting [8]); 96.5% (active) in experiment [2] (at 50.0 µM). For the same molecule, the growth inhibition in experiment [3] (setting [7]) is 8%; in experiment [3] (setting [8]) it was 97% (active); in experiment [3] (at 50.0 µM), 98% (active); in experiment [4] (setting [7]), 2%; in experiment [4] (setting [8]) it was 95% (active); in experiment [4] (at 50.0 µM), 99.2% (active). Besides, the growth inhibition was 2% in experiment [5] (setting [7]); 97% (active) in experiment [5] (setting [8]); 98.9% (active) in experiment [5] (at 50.0 µM); 0% in experiment [6] (setting [7]); 97% (active) in experiment [6] (setting [8]); 98.5% (active) in experiment [6] (at 50.0 µM).

With `C/C=C/c1ccc(OCC(=O)O)c(OC)c1`, the growth inhibition in experiment [1] (setting [7]) is -14%; in experiment [1] (setting [8]), -10%; in experiment [1] (at 50.0 µM), 99% (active); in experiment [2] (setting [7]), -9%; in experiment [2] (setting [8]), -18%; in experiment [2] (at 50.0 µM), 98.2% (active). Also, the growth inhibition is 8% in experiment [3] (setting [7]); 1% in experiment [3] (setting [8]); 98.2% (active) in experiment [3] (at 50.0 µM); -3% in experiment [4] (setting [7]); -11% in experiment [4] (setting [8]); 98.2% (active) in experiment [4] (at 50.0 µM). Further, the growth inhibition is -31% in experiment [5] (setting [7]); -4% in experiment [5] (setting [8]); 98.8% (active) in experiment [5] (at 50.0 µM); -5% in experiment [6] (setting [7]); -11% in experiment [6] (setting [8]); 98% (active) in experiment [6] (at 50.0 µM).

Take `CCCCCCCCCCN(CCCCCCCCCC)C(=O)COc1c2cc(C(C)(C)C)cc1Cc1cc(C(C)(C)C)cc(c1OCC(=O)N(CCCCCCCCCC)CCCCCCCCCC)Cc1cc(C(C)(C)C)cc(c1OCC(=O)N(CCCCCCCCCC)CCCCCCCCCC)Cc1cc(C(C)(C)C)cc(c1OCC(=O)N(CCCCCCCCCC)CCCCCCCCCC)C2`: the growth inhibition is 98% (active) in experiment [1] (setting [7]); 92% (active) in experiment [1] (setting [8]); 85.8% (active) in experiment [1] (at 50.0 µM); 98% (active) in experiment [2] (setting [7]); 95% (active) in experiment [2] (setting [8]); 89.3% (active) in experiment [2] (at 50.0 µM). Besides, the growth inhibition in experiment [3] (setting [7]) was 99% (active); in experiment [3] (setting [8]) it was 95% (active); in experiment [3] (at 50.0 µM), 89% (active); in experiment [4] (setting [7]), 98% (active); in experiment [4] (setting [8]) it was 94% (active); in experiment [4] (at 50.0 µM), 87.3% (active). The growth inhibition is 99% (active) in experiment [5] (setting [7]); 94% (active) in experiment [5] (setting [8]); 87.8% (active) in experiment [5] (at 50.0 µM); 97% (active) in experiment [6] (setting [7]); 92% (active) in experiment [6] (setting [8]); 84.8% (active) in experiment [6] (at 50.0 µM).

Turning to `COC(=O)c1cc(-c2ccc(C)cc2)c2c(=O)n(-c3ccccc3)[nH]c2n1`, the growth inhibition is 8% in experiment [1] (setting [7]); 75% (active) in experiment [1] (setting [8]); 72.9% (active) in experiment [1] (at 50.0 µM); 5% in experiment [2] (setting [7]); 71% (active) in experiment [2] (setting [8]); 94.9% (active) in experiment [2] (at 50.0 µM). Also, the growth inhibition in experiment [3] (setting [7]) is -7%; in experiment [3] (setting [8]), 51%; in experiment [3] (at 50.0 µM), 51.1%; in experiment [4] (setting [7]), 11%; in experiment [4] (setting [8]), 87% (active); in experiment [4] (at 50.0 µM), 94.8% (active). Besides, the growth inhibition in experiment [5] (setting [7]) was 4%; in experiment [5] (setting [8]) it was 69%; in experiment [5] (at 50.0 µM) it was 92.8% (active); in experiment [6] (setting [7]), -3%; in experiment [6] (setting [8]), 85% (active); in experiment [6] (at 50.0 µM) it was 85.9% (active).

For the molecule `O=CNc1ccc(Oc2ccc(NC=O)cc2)cc1`, the growth inhibition in experiment [1] (setting [7]) is -1%; in experiment [1] (setting [8]) it was -18%; in experiment [1] (at 50.0 µM), 3.6%; in experiment [2] (setting [7]) it was -18%; in experiment [2] (setting [8]), -19%; in experiment [2] (at 50.0 µM), 6.75%. Moreover, the growth inhibition in experiment [3] (setting [7]) is 1%; in experiment [3] (setting [8]), 1%; in experiment [3] (at 50.0 µM), 1.45%; in experiment [4] (setting [7]) it was -1%; in experiment [4] (setting [8]), 7%; in experiment [4] (at 50.0 µM), 61.3%. Moreover, the growth inhibition was -2% in experiment [5] (setting [7]); -15% in experiment [5] (setting [8]); -6.45% in experiment [5] (at 50.0 µM); 17% in experiment [6] (setting [7]); -5% in experiment [6] (setting [8]); 30.6% in experiment [6] (at 50.0 µM).
